Results: PubChem BioAssay (NCI)
Several values for one entry are separate records, joined by “and”; a condition that tells them apart may be missing. Equal values may be shown once. Compounds without any hit were thinned out: in the full panel of roughly 79,000, 15% have a hit. A structure can be active in one record and inactive in another. Activity calls are given as the source filed them. Rule as the data show it: active = growth inhibition above about 70%; inactive = the rest.

Key:
[1] = NCI Yeast Anticancer Drug Screen. Data for the rad52 strain (AID 147);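 also: 0% = growth of vehicle-treated control cultures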; conditions: S. cerevisiae rad52 mutant growth inhibition, stronger effect = higher value
Procedure, shortened: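 Measured: yeast growth inhibition. System: strain with a defined DNA damage repair alteration. Reference: vehicle-treated control cultures.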

[2] = NCI Yeast Anticancer Drug Screen. Data for the wt1 strain (AID 149);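 also: 0% = growth of vehicle-treated wt1 cultures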; conditions: S. cerevisiae wt1 strain (SPY 50644) growth inhibition, stronger effect = higher value
Procedure, shortened: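 wt1 strain grown with compound or vehicle; inhibition taken from the growth difference.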

[3] = NCI Yeast Anticancer Drug Screen. Data for the rad50EPP+ strain (AID 151);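 also: 0% = growth of vehicle-treated control cultures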; conditions: S. cerevisiae rad50 mutant strain, stronger effect = higher value
Procedure, shortened: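 One strain with a rad50 alteration (rad50EPP+) was compound-treated, its growth then compared to that of vehicle controls.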

[4] = NCI Yeast Anticancer Drug Screen. Data for the mgt1 strain (AID 153); conditions: S. cerevisiae mgt1 mutant growth inhibition, stronger effect = higher value
Procedure, shortened: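 After exposure of the mgt1 yeast mutant to compound, growth was measured and reported as inhibition compared with vehicle controls.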

[5] = NCI Yeast Anticancer Drug Screen. Data for the rad50 strain (AID 155);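 also: 0% = growth of vehicle-only cultures of the same strain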; conditions: S. cerevisiae rad50 strain growth inhibition, stronger effect = higher value
Procedure, shortened: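 DNA repair mutant yeast, compound exposure, growth read-out; inhibition is taken relative to vehicle.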

[6] = NCI Yeast Anticancer Drug Screen. Data for the mec2-1 strain (AID 157); conditions: S. cerevisiae mec2-1 strain, stronger effect = higher value
Procedure, shortened: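 Test agents were screened against the mec2-1 yeast strain, with defined DNA repair or cell cycle alteration. Growth was scored as inhibition against vehicle-only controls.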

[7] = NCI Yeast Anticancer Drug Screen. Data for the rad14 strain (AID 159);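 also: 0% = growth of vehicle-treated control cultures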; conditions: S. cerevisiae rad14 strain growth inhibition, stronger effect = higher value
Procedure, shortened: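 DNA repair-defective yeast, compound-exposed; % growth inhibition derived by comparison with vehicle-treated controls.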

[8] = NCI Yeast Anticancer Drug Screen. Data for the sgs1 mgt1 strain (AID 161);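 also: 0% = growth of cultures given vehicle only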; conditions: S. cerevisiae sgs1 mgt1 strain, stronger effect = higher value
Procedure, shortened: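 Mutant yeast exposed to compound; growth scored against vehicle-only wells.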

[9] = NCI Yeast Anticancer Drug Screen. Data for the CLN2oe strain (AID 163);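 also: 0% = growth of vehicle-only control cultures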; conditions: S. cerevisiae CLN2oe strain, stronger effect = higher value
Procedure, shortened: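 Here, growth inhibition in a cell-cycle-altered yeast strain after compound exposure was quantified against vehicle control growth.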

[10] = NCI Yeast Anticancer Drug Screen. Data for the cln2 rad14 strain (AID 165);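 also: 0% = growth equal to vehicle treated cultures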; conditions: S. cerevisiae cln2 rad14 strain, stronger effect = higher value
Procedure, shortened: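 Growth of compound-exposed yeast (cln2 rad14 genotype) measured and expressed as inhibition relative to vehicle.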

[11] = NCI Yeast Anticancer Drug Screen. Data for the bub3 strain (AID 167); conditions: S. cerevisiae bub3 mutant strain, stronger effect = higher value
Procedure, shortened: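 In this screen, a yeast mutant lacking normal mitotic checkpoint function is challenged with compound. Relative growth versus vehicle gives the inhibition value.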

[12] = NCI Yeast Anticancer Drug Screen. Data for the mlh1 strain (AID 171);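 also: 0% = growth of vehicle-treated control cultures of the same strain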; conditions: S. cerevisiae mlh1 strain growth inhibition, stronger effect = higher value
Procedure, shortened: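 Here the genetically defined yeast mutant is grown with each compound, and the extent to which its growth falls below that of vehicle-exposed cells is reported.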

[13] = NCI Yeast Anticancer Drug Screen. Data for the sgs1 strain (AID 173);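 also: 0% = growth of vehicle-only control cultures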; conditions: S. cerevisiae sgs1 mutant, stronger effect = higher value
Procedure, shortened: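 Relative growth inhibition, referenced to vehicle, was determined in a yeast strain with a defined alteration affecting DNA damage repair or cell cycle control after compound exposure.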

[14] = NCI Yeast Anticancer Drug Screen. Data for the mlh1 rad18 strain (AID 175); conditions: S. cerevisiae mlh1 rad18 strain growth inhibition, stronger effect = higher value
Procedure, shortened: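 In this whole-cell yeast screen, a strain with altered DNA damage repair is challenged with compound, and its growth is measured against matched vehicle-treated controls.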

[15] = NCI Yeast Anticancer Drug Screen. Data for the rad18 strain (AID 177); conditions: S. cerevisiae rad18 mutant growth inhibition, stronger effect = higher value
Procedure, shortened: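 Screen uses a yeast strain with a defined lesion in DNA damage repair; compound effect is read as loss of growth compared to untreated vehicle cultures.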

[16] = NCI Yeast Anticancer Drug Screen. Data for the wt2 strain (AID 169);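 also: 0% = growth of vehicle-treated yeast cultures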; conditions: S. cerevisiae wt2 strain growth inhibition, stronger effect = higher value
Procedure, shortened: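 Genetically defined yeast strains from a DNA-repair/cell-cycle panel were used. Compound-exposed yeast growth was measured, and the inhibition was calculated relative to vehicle treatment.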

[17] = at 5.0 µM (retest, dose inferred, filed as 0.5)
[18] = at 50.0 µM (retest, dose inferred, filed as 5.0)

Measured: growth inhibition

O=[N+]([O-])c1cc[n+]([O-])cc1
26.8% (inactive) and 87.5% (active): [14]; at 50.0 µM
46.1% (inactive) and 83.2% (active): [5]; at 50.0 µM
26.7% (inactive) and 86.5% (active): [8]; at 50.0 µM
active: [1]; at 100.0 µM 98% | [2]; at 100.0 µM 99% | [3]; at 100.0 µM 98% | [4]; at 100.0 µM 99% | [5]; at 100.0 µM 99% | [6]; at 100.0 µM 99% | [7]; at 100.0 µM 99% | [9]; at 100.0 µM 98% | [11]; at 100.0 µM 99% | [12]; at 100.0 µM 99% | [13]; at 100.0 µM 99% | [15]; at 100.0 µM 98%
inactive: [1]; at 1.2 µM -3% | [1]; at 3.7 µM 2% | [1]; at 11.0 µM 4% | [1]; at 33.0 µM 32% | [2]; at 1.2 µM -6% | [2]; at 3.7 µM -6% | [2]; at 11.0 µM -10% | [2]; at 33.0 µM -14% | [3]; at 1.2 µM 1% | [3]; at 3.7 µM 11% | [3]; at 11.0 µM 12% | [3]; at 33.0 µM 48% | [4]; at 1.2 µM -1% | [4]; at 3.7 µM -4% | [4]; at 11.0 µM -3% | [4]; at 33.0 µM -16% | [5]; at 1.2 µM -6% | [5]; at 3.7 µM -6% | [5]; [17] -158% and 4% | [5]; at 11.0 µM -1% | [5]; at 33.0 µM 58% | [5]; [18] 66% and 60% | [6]; at 1.2 µM 4% | [6]; at 3.7 µM -2% | [6]; [17] -52% and 2% | [6]; at 11.0 µM 0% | [6]; at 33.0 µM -2% | [6]; [18] -19% and 38% | [6]; at 50.0 µM 52% and 57.5% | [7]; at 1.2 µM -2% | [7]; at 3.7 µM 1% | [7]; at 11.0 µM -1% | [7]; at 33.0 µM 19% | [8]; [17] -62% and -8% | [8]; [18] 40% and 54% | [9]; at 1.2 µM -3% | [9]; at 3.7 µM -4% | [9]; at 11.0 µM -2% | [9]; at 33.0 µM 5% | [10]; [17] -61% and -3% | [10]; [18] -19% and 19% | [10]; at 50.0 µM 50.1% and 7.4% | [11]; at 1.2 µM -12% | [11]; at 3.7 µM -8% | [11]; [17] -68% and 5% | [11]; at 11.0 µM 2% | [11]; at 33.0 µM 22% | [11]; [18] 13% and 33% | [11]; at 50.0 µM 9.95% and 68% | [12]; at 1.2 µM 3% | [12]; at 3.7 µM -6% | [12]; at 11.0 µM -3% | [12]; at 33.0 µM -3% | [13]; at 1.2 µM -2% | [13]; at 3.7 µM -3% | [13]; at 11.0 µM -8% | [13]; at 33.0 µM 33% | [14]; [17] -136% and 0% | [14]; [18] 33% and 53% | [15]; at 1.2 µM -2% | [15]; at 3.7 µM 0% | [15]; at 11.0 µM 3% | [15]; at 33.0 µM 16%

CNC(=O)OCc1c(COC(=O)NC)c(-c2ccc(Cl)c(Cl)c2)n2c1SCC2
inactive: [1]; at 1.2 µM 0% | [1]; at 3.7 µM 0% | [1]; at 11.0 µM 3% | [1]; at 33.0 µM 14% | [2]; at 1.2 µM -1% | [2]; at 3.7 µM 0% | [2]; at 11.0 µM -1% | [2]; at 33.0 µM -3% | [2]; at 100.0 µM 6% | [3]; at 1.2 µM -3% | [3]; at 3.7 µM -3% | [3]; at 11.0 µM -3% | [3]; at 33.0 µM -3% | [3]; at 100.0 µM 4% | [4]; at 1.2 µM -4% | [4]; at 3.7 µM -1% | [4]; at 11.0 µM -1% | [4]; at 33.0 µM -3% | [4]; at 100.0 µM 12% | [5]; at 1.2 µM -1% | [5]; at 3.7 µM -3% | [5]; [17] -17% | [5]; at 11.0 µM -3% | [5]; at 33.0 µM 4% | [5]; [18] 35% | [5]; at 50.0 µM 65.7% | [6]; at 1.2 µM -2% | [6]; at 3.7 µM -4% | [6]; [17] 0% | [6]; at 11.0 µM -3% | [6]; at 33.0 µM -4% | [6]; [18] 18% | [6]; at 50.0 µM 27.3% | [6]; at 100.0 µM 38% | [7]; at 1.2 µM 0% | [7]; at 3.7 µM 2% | [7]; at 11.0 µM 4% | [7]; at 33.0 µM 18% | [8]; [17] -5% | [8]; [18] 32% | [8]; at 50.0 µM 39.4% | [9]; at 1.2 µM -1% | [9]; at 3.7 µM -6% | [9]; at 11.0 µM -6% | [9]; at 33.0 µM -5% | [9]; at 100.0 µM -1% | [10]; [17] -3% | [10]; [18] 23% | [10]; at 50.0 µM 25.1% | [11]; at 1.2 µM -2% | [11]; at 3.7 µM -5% | [11]; [17] 0% | [11]; at 11.0 µM -4% | [11]; at 33.0 µM -6% | [11]; [18] 9% | [11]; at 50.0 µM 4.3% | [11]; at 100.0 µM 20% | [16]; at 1.2 µM -1% | [16]; at 3.7 µM -2% | [16]; at 11.0 µM -2% | [16]; at 33.0 µM -5% | [16]; at 100.0 µM 25% | [13]; at 1.2 µM -1% | [13]; at 3.7 µM -1% | [13]; at 11.0 µM 1% | [13]; at 33.0 µM 12% | [14]; [17] 2% | [14]; [18] 58% | [15]; at 1.2 µM 0% | [15]; at 3.7 µM 3% | [15]; at 11.0 µM 11% | [15]; at 33.0 µM 48%
active: [1]; at 100.0 µM 76% | [5]; at 100.0 µM 76% | [7]; at 100.0 µM 85% | [13]; at 100.0 µM 72% | [14]; at 50.0 µM 86% | [15]; at 100.0 µM 95%
